The record followed here is PubChem BioAssay (EPA / NIEHS).

Experiment [1] has as its target human Opioid Receptor Delta 1 (Opiate D1), OPRD1 (gene 4985) (UniProt P41143). Description: NVS_GPCR_hOpiate_D1: NovaScreen (NVS) G Protein-Coupled Receptor Assay for human Opioid Receptor Delta 1 (Opiate D1) (AID 2283280). The procedure, abridged:
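Radioligand displacement on membranes from CHO cells expressing the receptor, read by filter scintillation counting 1 h after dosing. Duplicate single-point screen at 25 uM, then concentration series for actives; loss of signal versus DMSO.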

Experiment [2] concerns the target rat Adrenergic, Alpha 1, Non-selective Receptor (Adra1), Adra1a (gene 29412) (UniProt P43140). Description: NVS_GPCR_rAdra1_NonSelective: NovaScreen (NVS) G Protein-Coupled Receptor Assay for rat Adrenergic, Alpha 1, Non-selective Receptor (Adra1) (AID 2283289). The procedure, abridged:
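Rat forebrain membranes; radioligand displacement read by filter-based scintillation counting 1 h after dosing. Primary screen in duplicate at 25 uM; hits (e.g. ≥30% inhibition) rerun as concentration–response to 50 uM max. Fitted versus DMSO.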

Experiment [3] concerns the target human Neuropeptide Receptor Y1 (NPY1), NPY1R (gene 4886) (UniProt P25929). As to the kind of experiment: NVS_GPCR_hNPY1: NovaScreen (NVS) G Protein-Coupled Receptor Assay for human Neuropeptide Receptor Y1 (NPY1) (AID 2283276). The procedure, abridged: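 Cell-free radioligand binding using receptor extracted from SK-N-MC cells, 1 h incubation, filter-based scintillation counting. Primary screen single concentration 25 uM in duplicate; actives followed in concentration series. Loss of bound signal scored versus DMSO.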

Experiment [4] deals with human Neurokinin, NK2 Receptor, TACR2 (gene 6865) (UniProt P21452). As to the kind of experiment: NVS_GPCR_hNK2: NovaScreen (NVS) G Protein-Coupled Receptor Assay for human Neurokinin, NK2 Receptor (AID 2283278).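 Also: actives reduce bound radioligand signal relative to DMSO baseline.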 The procedure, abridged: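 Radioligand binding on membranes from CHO cells expressing receptor, filter-based scintillation read 4 h after dosing. Initial duplicate screen at 25 uM, actives in concentration series; loss of signal versus DMSO.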

In experiment [5] the target is human Vasopressin 1A Receptor (V1A), AVPR1A (gene 552) (UniProt P37288). As to the kind of experiment: NVS_GPCR_hV1A: NovaScreen (NVS) G Protein-Coupled Receptor Assay for human Vasopressin 1A Receptor (V1A) (AID 2283284). Put shortly:
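Cell-free radioligand displacement on human platelet preparations, 1.5 h incubation, filter-based scintillation counting. Chemicals first tested in duplicate at 25 uM; actives then run in concentration-response up to 50 uM, loss of signal fitted against DMSO.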

Experiment [6] concerns the target human Leukotriene B4 Receptor 1 (LTB4-BLT1), LTB4R (gene 1241) (UniProt Q15722). As to the kind of experiment: NVS_GPCR_hLTB4_BLT1: NovaScreen (NVS) G Protein-Coupled Receptor Assay for human Leukotriene B4 Receptor 1 (LTB4-BLT1) (AID 2283271). Put shortly:
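Radioligand displacement binding on receptor extracted from human neutrophils, cell-free, 1 h after dosing; filter-based scintillation counting. Primary screen in duplicate at 25 uM, actives retested in concentration-response up to 50 uM; loss of signal versus DMSO.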

Experiment [7] has as its target Muscarinic acetylcholine receptor M1 (Homo sapiens) (UniProt P11229). Description: NVS_GPCR_hM1: NovaScreen (NVS) G Protein-Coupled Receptor Assay for human Muscarinic, M1 Receptor (AID 2283270). Put shortly:
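Cell-free radioligand displacement using membrane protein extracted from CHO cells, read by filter-based scintillation counting 1 h after dosing. Loss of bound signal fitted versus DMSO; primary screen single concentration 25 uM in duplicate, actives followed by concentration series.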

In experiment [8] the target is Muscarinic acetylcholine receptor M3 (Homo sapiens) (UniProt P20309). As to the kind of experiment: NVS_GPCR_hM3: NovaScreen (NVS) G Protein-Coupled Receptor Assay for human Muscarinic, M3 Receptor (AID 2283272). Put shortly: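 Radioligand displacement binding on human M3 receptor in CHO-derived membranes, 1 h incubation, filter-based scintillation counting. Primary screen in duplicate at 25 uM; actives followed up in concentration series; loss of signal versus DMSO.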

The target in experiment [9] is Muscarinic acetylcholine receptor M2 (Homo sapiens) (UniProt P08172). As to the kind of experiment: NVS_GPCR_hM2: NovaScreen (NVS) G Protein-Coupled Receptor Assay for human Muscarinic, M2 Receptor (AID 2283273). The procedure, abridged:
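Cell-free radioligand binding using membranes from CHO cells expressing the receptor; filter-based scintillation counting after 1 hour of compound exposure. Loss of specific binding relative to DMSO baseline; primary screen at 25 uM in duplicate, actives then run in concentration series.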

The target of experiment [10] is Muscarinic acetylcholine receptor M5 (Homo sapiens) (UniProt P08912). As to the kind of experiment: NVS_GPCR_hM5: NovaScreen (NVS) G Protein-Coupled Receptor Assay for human Muscarinic, M5 Receptor (AID 2283275). Put shortly: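 Radioligand displacement on CHO-derived membrane preparations, 1 h, filter-based scintillation counting. Single-concentration duplicate screen at 25 uM; hits (e.g. 30% inhibition) retested in singleton concentration-response up to 50 uM. Loss of binding fitted versus DMSO.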

For experiment [11], the system named is 5-hydroxytryptamine receptor 2C (pig). Description: NVS_GPCR_p5HT2C: NovaScreen (NVS) G Protein-Coupled Receptor Assay for pig Serotonin, 5-Hydroxytryptamine Receptor 2C (5HT2C) (AID 2283288). Put shortly:
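Pig choroid plexus membranes; radioligand competitive binding, filter-based scintillation counting, read 1 h after dosing. Primary screen in duplicate at 25 uM; actives then run as concentration series; loss of signal versus DMSO baseline.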

Experiment [12] has as its target D(1A) dopamine receptor (Homo sapiens) (UniProt P21728). Description: NVS_GPCR_hDRD1: NovaScreen (NVS) G Protein-Coupled Receptor Assay for human Dopamine Receptor D1 (DRD1) (AID 2283269). The procedure, abridged: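 Radioligand displacement binding on membranes/protein extracted from HEK293 expressing human D1, cell-free; read 1 h after dosing by filter-based scintillation counting. Primary screen in duplicate at 25 uM, actives followed up in concentration series; signal loss versus DMSO baseline.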

Experiment [13] concerns the target rat Serotonin, 5-Hydroxytryptamine Receptor 1 (5HT1), Non-Selective Binding, Htr1a (gene 24473) (UniProt P19327). Description: NVS_GPCR_r5HT1_NonSelective: NovaScreen (NVS) G Protein-Coupled Receptor Assay for rat Serotonin, 5-Hydroxytryptamine Receptor 1 (5HT1), Non-Selective Binding (AID 2283286). The procedure, abridged:
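Rat cortical membranes, radioligand displacement, 1 h incubation, read by filter scintillation. Primary screen in duplicate at 25 uM. Hits (e.g. ≥30% inhibition) went to concentration-response up to 50 uM, fitted as loss of binding versus DMSO.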

Experiment [14] has as its target human Neurotensin Receptor (NTS), NTSR1 (gene 4923) (UniProt P30989). Description: NVS_GPCR_hNTS: NovaScreen (NVS) G Protein-Coupled Receptor Assay for human Neurotensin Receptor (NTS) (AID 2283279). The procedure, abridged:
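Radioligand displacement on human NTSR1 protein from CHO cells, cell-free, 1 h, filter-based scintillation counting. Primary screen at 25 uM in duplicate; hits rerun in concentration-response up to 50 uM.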

Experiment [15] has as its target human Thromboxane A2 Receptor (TXA2), TBXA2R (gene 6915) (UniProt P21731). Description: NVS_GPCR_hTXA2: NovaScreen (NVS) G Protein-Coupled Receptor Assay for human Thromboxane A2 Receptor (TXA2) (AID 2283282).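 Also: actives reduce bound radioligand signal relative to DMSO baseline.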 The procedure, abridged:
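Human platelet membranes tested for radioligand displacement by filtration and scintillation counting 1 h post-dose. Screened in duplicate at 25 uM; activity fitted as signal loss relative to DMSO.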

Experiment [16] addresses human Purinergic Receptor P2Y, P2RY1 (gene 5028) (UniProt P47900). As to the kind of experiment: NVS_GPCR_hPY2: NovaScreen (NVS) G Protein-Coupled Receptor Assay for human Purinergic Receptor P2Y (AID 2283281). Put shortly:
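Cell-free radioligand binding using U937-derived protein, 1 h after dosing, filter-based scintillation counting. Screened in duplicate at 25 uM; actives rerun as concentration-response up to 50 uM; loss of signal versus DMSO.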

For experiment [17], the system named is rabbit Platelet Activating Factor Receptor (PAF), gene 100354046. Description: NVS_GPCR_rabPAF: NovaScreen (NVS) G Protein-Coupled Receptor Assay for rabbit Platelet Activating Factor Receptor (PAF) (AID 2283287). Put shortly: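 Rabbit platelet membrane preparation; radioligand displacement read by filter-based scintillation counting 1 h after dosing, loss of signal versus DMSO. Primary screen in duplicate at 25 uM, actives followed up in concentration series.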

For experiment [18], the target named is human Orphanin, Opioid Related Nociceptin Receptor 1 (ORL1), OPRL1 (gene 4987) (UniProt P41146). Description: NVS_GPCR_hORL1: NovaScreen (NVS) G Protein-Coupled Receptor Assay for human Orphanin, Opioid Related Nociceptin Receptor 1 (ORL1) (AID 2283283). Put shortly:
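Filter-based radioligand displacement with receptor extracted from HEK293 cells, read 1 hour after dosing by scintillation counting. Duplicate single-point screen at 25 uM; qualifying chemicals then run in concentration-response to 50 uM, analysed relative to DMSO.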

Results filed as inconclusive are left out. Activity calls are given as the source filed them. The calls were made as follows: active = hit-call score of the fitted dose curve at least 0.9, where 1 is the maximum; inconclusive = response in the unintended direction; inactive = score below 0.9.

human Neurokinin, NK2 Receptor, TACR2 (gene 6865), sequence (P21452 whole entry, looked up): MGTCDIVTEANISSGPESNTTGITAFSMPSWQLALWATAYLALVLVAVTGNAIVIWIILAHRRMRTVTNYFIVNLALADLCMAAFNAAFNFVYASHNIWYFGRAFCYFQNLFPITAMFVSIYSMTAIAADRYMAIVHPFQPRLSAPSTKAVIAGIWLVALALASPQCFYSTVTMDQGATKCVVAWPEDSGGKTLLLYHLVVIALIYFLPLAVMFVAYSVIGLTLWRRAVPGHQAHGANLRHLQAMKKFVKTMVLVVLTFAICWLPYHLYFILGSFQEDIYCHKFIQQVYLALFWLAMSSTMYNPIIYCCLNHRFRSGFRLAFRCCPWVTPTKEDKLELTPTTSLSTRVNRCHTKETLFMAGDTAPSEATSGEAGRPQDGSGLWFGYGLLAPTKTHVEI
human Leukotriene B4 Receptor 1 (LTB4-BLT1), LTB4R (gene 1241), sequence (Q15722 whole entry, looked up): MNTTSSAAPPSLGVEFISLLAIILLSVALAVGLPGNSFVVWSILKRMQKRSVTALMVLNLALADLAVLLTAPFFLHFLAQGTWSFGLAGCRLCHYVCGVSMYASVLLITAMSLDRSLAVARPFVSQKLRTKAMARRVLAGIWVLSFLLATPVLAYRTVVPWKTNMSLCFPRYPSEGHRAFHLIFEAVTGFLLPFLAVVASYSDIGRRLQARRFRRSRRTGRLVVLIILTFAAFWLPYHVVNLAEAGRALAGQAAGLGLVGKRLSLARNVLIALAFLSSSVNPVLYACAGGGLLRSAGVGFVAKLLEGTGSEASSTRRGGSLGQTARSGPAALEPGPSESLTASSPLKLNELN
rat Adrenergic, Alpha 1, Non-selective Receptor (Adra1), Adra1a (gene 29412), sequence (P43140 whole entry, looked up): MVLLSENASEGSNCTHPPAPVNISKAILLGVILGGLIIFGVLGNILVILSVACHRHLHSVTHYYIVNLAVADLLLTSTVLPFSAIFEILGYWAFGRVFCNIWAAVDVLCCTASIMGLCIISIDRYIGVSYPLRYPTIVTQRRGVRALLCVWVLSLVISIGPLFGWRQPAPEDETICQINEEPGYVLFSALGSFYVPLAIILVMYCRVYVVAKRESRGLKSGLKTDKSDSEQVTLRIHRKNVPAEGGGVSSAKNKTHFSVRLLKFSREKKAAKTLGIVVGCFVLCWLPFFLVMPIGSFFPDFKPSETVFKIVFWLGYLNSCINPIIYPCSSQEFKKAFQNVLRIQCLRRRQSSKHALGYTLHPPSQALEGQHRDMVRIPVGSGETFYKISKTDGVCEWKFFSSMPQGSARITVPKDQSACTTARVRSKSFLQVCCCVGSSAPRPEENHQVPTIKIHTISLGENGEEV
Muscarinic acetylcholine receptor M2 (Homo sapiens), sequence (P08172 whole entry, looked up): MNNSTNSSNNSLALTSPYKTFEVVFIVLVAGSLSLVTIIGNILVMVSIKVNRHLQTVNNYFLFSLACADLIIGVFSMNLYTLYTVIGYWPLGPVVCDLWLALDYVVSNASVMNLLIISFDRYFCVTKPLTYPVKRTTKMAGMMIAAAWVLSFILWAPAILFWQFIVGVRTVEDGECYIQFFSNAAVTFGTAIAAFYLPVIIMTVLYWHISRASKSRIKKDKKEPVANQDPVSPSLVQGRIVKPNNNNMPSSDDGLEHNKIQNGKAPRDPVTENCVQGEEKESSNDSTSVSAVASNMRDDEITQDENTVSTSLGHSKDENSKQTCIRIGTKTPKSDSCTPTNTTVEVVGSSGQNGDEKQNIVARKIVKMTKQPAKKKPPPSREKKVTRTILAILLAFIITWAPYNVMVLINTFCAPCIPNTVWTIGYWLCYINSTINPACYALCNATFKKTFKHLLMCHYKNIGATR
human Opioid Receptor Delta 1 (Opiate D1), OPRD1 (gene 4985), sequence (P41143 whole entry, looked up): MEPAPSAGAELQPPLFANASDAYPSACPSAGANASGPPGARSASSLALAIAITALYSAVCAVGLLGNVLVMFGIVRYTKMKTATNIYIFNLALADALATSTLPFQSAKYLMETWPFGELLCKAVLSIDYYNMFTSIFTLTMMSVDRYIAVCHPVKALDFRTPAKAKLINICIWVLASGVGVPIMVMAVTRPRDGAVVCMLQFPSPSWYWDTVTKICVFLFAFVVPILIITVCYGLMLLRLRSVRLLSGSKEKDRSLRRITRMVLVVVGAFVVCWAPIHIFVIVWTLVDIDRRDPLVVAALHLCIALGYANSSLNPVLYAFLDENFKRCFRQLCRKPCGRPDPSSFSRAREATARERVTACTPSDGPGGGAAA
D(1A) dopamine receptor (Homo sapiens), sequence (P21728 whole entry, looked up): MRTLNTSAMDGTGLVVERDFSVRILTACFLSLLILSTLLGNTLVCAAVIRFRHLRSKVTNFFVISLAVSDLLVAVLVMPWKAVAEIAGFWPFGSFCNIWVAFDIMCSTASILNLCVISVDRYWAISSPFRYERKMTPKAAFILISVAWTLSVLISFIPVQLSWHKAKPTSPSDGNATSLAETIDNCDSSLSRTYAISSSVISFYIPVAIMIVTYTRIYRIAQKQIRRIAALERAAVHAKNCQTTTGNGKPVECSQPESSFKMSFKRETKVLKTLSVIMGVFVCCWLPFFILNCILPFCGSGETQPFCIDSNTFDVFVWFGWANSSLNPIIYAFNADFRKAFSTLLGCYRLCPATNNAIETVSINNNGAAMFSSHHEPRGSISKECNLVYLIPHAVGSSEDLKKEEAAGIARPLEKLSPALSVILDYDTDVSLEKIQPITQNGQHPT
rat Serotonin, 5-Hydroxytryptamine Receptor 1 (5HT1), Non-Selective Binding, Htr1a (gene 24473), sequence (P19327 whole entry, looked up): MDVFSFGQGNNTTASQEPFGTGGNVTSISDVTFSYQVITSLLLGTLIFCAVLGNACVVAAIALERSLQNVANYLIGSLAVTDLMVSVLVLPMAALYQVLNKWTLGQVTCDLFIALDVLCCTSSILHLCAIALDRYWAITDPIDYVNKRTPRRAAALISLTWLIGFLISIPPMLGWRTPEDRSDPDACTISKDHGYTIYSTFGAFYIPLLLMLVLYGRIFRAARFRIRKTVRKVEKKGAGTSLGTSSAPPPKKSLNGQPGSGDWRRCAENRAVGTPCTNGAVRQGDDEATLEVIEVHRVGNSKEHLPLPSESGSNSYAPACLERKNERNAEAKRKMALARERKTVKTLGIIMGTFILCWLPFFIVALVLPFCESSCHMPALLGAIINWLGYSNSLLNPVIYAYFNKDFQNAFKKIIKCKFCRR
Muscarinic acetylcholine receptor M3 (Homo sapiens), sequence (P20309 whole entry, looked up): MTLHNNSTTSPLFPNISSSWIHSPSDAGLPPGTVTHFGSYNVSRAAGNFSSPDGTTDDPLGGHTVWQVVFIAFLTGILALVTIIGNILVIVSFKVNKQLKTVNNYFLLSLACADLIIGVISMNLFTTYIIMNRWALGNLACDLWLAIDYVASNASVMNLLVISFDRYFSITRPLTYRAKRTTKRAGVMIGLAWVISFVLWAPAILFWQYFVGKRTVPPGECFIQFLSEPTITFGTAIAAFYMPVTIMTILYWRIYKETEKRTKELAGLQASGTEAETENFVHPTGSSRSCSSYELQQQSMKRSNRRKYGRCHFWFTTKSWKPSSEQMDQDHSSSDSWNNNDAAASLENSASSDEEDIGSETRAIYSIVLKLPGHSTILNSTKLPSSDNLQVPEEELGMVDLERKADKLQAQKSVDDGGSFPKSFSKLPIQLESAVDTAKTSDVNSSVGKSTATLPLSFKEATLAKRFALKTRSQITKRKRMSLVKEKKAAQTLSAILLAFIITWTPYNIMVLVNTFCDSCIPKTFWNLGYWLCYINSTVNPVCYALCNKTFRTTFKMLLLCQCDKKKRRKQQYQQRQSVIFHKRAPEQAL
human Orphanin, Opioid Related Nociceptin Receptor 1 (ORL1), OPRL1 (gene 4987), sequence (P41146 whole entry, looked up): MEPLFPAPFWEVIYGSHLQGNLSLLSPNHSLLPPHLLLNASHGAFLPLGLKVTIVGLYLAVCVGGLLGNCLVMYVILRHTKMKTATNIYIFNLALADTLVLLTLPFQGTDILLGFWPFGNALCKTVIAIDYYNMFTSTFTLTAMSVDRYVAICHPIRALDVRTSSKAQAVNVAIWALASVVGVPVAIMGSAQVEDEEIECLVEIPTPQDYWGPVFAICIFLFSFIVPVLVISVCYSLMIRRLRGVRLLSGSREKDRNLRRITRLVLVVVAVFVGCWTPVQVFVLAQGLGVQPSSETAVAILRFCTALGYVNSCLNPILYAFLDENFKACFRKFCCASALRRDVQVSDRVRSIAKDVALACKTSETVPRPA
Muscarinic acetylcholine receptor M5 (Homo sapiens), sequence (P08912 whole entry, looked up): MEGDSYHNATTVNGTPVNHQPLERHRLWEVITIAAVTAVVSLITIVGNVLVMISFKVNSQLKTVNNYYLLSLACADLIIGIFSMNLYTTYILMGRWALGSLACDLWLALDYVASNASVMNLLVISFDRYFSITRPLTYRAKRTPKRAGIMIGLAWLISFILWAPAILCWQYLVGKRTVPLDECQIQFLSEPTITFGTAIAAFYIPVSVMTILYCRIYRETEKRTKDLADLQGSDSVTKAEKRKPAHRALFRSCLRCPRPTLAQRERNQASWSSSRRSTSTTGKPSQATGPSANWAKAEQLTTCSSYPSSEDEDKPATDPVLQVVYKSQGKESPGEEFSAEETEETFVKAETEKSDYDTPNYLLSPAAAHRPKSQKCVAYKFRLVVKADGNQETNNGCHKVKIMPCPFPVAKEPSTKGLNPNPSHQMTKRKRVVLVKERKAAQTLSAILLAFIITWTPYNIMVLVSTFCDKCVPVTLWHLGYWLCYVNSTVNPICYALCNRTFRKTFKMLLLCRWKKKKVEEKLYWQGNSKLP
human Neurotensin Receptor (NTS), NTSR1 (gene 4923), sequence (P30989 whole entry, looked up): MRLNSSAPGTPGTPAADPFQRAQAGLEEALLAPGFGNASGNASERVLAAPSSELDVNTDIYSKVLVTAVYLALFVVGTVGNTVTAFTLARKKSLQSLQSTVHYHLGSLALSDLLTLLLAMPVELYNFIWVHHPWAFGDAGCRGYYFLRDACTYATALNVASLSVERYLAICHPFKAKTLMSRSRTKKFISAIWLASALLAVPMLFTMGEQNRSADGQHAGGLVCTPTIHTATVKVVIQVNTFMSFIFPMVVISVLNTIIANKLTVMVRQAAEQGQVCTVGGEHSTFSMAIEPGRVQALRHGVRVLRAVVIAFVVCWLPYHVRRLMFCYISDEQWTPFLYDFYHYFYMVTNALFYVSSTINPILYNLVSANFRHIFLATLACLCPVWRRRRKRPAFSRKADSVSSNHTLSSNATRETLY

Regarding `OCC(O)CO`, the molecule was classed as inactive in experiment [1].

Take `Cc1ccc(C(C)(C)C)c(O)c1`: in [2], the outcome was inactive.

What is called AC50 is the concentration giving half of the maximal activity seen. For `Oc1ccc(O)cc1`, the AC50 in [3] is 10.8 µM (active). Moreover, the outcome in experiment [4] and in experiment [5] was inactive.

Consider `CC(=O)OCC(COC(C)=O)OC(C)=O`, for which the AC50 in [6] is 40.5 µM (active).

`CN(C)C(=O)NC1(c2ccccc2)CCN(CCC[C@]2(c3ccc(Cl)c(Cl)c3)CCCN(C(=O)c3ccccc3)C2)CC1`: the AC50 in experiment [7] is 2.02 µM (active); in experiment [8], 3.84 µM (active); in experiment [9], 2.41 µM (active); in experiment [10], 2.01 µM (active); in experiment [4] it was 0.164 µM (active); in experiment [11], 2.57 µM (active). In [2], the AC50 was 6.25 µM (active). Moreover, in [1], the call was inactive.

Take `O=C(N[C@@H](c1ccccc1)[C@@H]1CCCCN1)c1cccc(C(F)(F)F)c1Cl`: the AC50 in [12] was 12.1 µM (active); in [10], 25 µM (active); in [4] it was 17.8 µM (active). In addition, the call in experiment [2] was inactive.

Turning to `Cn1cnc2c1c(=O)[nH]c(=O)n2C`, the call in experiment [12], in experiment [1] and in [13] was inactive.

For `CCCCOC(=O)CCCCC(=O)OCCCC`, the call in [14] was inactive.

For the molecule `Nc1nc(=S)c2[nH]cnc2[nH]1`, in experiment [4], the AC50 is 44.4 µM (active). Moreover, in [13], the outcome was inactive.

For `CCc1nc(N)nc(N)c1-c1ccc(Cl)cc1`, the AC50 in experiment [12] is 4.73 µM (active); in experiment [9], 13.9 µM (active); in experiment [11], 7.09 µM (active); in experiment [2], 8.12 µM (active). Moreover, the molecule was called inactive in experiment [8].

As to `O=C(O)c1[nH]n(-c2ccc(S(=O)(=O)O)cc2)c(=O)c1N=Nc1ccc(S(=O)(=O)O)cc1`, the half-maximal activity concentration (AC50) in [12] is 19.2 µM (active); in experiment [13] it was 5.69 µM (active). Besides, the call in experiment [8], in experiment [9] and in experiment [2] was inactive.

In the case of `CCCCCCC(CCCCCCCCCCC(=O)OCC(COC(C)=O)OC(C)=O)OC(C)=O` (centres undefined), in experiment [15], the AC50 was 4.54 µM (active).

Regarding `CCCCC(CC)CO` (centres undefined), the molecule was classed as inactive in [6].

For the molecule `CC(COCC(C)OC(=O)c1ccccc1)OC(=O)c1ccccc1` (centres undefined), the molecule was classed as inactive in experiment [16] and in experiment [11].

In the case of `S=c1[nH]c2ccccc2s1`, the result in experiment [4] and in experiment [11] was inactive.

As for `C/C=C/C=C/C(=O)O`, the molecule was called inactive in experiment [14].

In the case of `CC(C)(C)c1ccccc1`, the outcome in [13] was inactive.

Turning to `COC(=O)[C@H]1[C@H]2C[C@@H]3c4[nH]c5cc(OC)ccc5c4CCN3C[C@H]2C[C@@H](OC(=O)c2cc(OC)c(OC)c(OC)c2)[C@@H]1OC`, the AC50 in [17] was 5.47 µM (active). The result in experiment [11] was inactive.

Consider `C#CC(O)C(CC)CCCC` (centres undefined), for which, in experiment [18], the outcome was inactive.

As for `O=Cc1ccccc1C=O`, the AC50 is 17 µM (active) in experiment [9], 12.9 µM (active) in experiment [3], 16.7 µM (active) in experiment [15] and 25 µM (active) in experiment [18].

Regarding `CO[C@@H]1COCC[C@@H]1N[C@@H]1CC[C@@](C(=O)N2CCc3ncc(C(F)(F)F)cc3C2)(C(C)C)C1`, the AC50 in [9] was 12.3 µM (active). Moreover, in experiment [5], the call was inactive.

Consider `NC(=Nc1ccccc1)Nc1ccccc1`, for which, in [9], the half-maximal activity concentration (AC50) was 19.8 µM (active). In experiment [2], the outcome was inactive.

Consider `CSc1ccc(Oc2ccc(S(N)(=O)=O)cc2CN(C)C)cc1C`, for which the AC50 was 5.11 µM (active) in [12]; 6.33 µM (active) in experiment [4]; 15 µM (active) in experiment [1]; 19.2 µM (active) in experiment [11]; 1.08 µM (active) in experiment [2]. Moreover, the molecule was classed as inactive in [6].
